# Tests used:
# Assay in all cases: SPOT peptide array binding signal intensity (averaged, normalized) (arbitrary units (background-subtracted, floor 0; scale differs between SH3 domains)); higher = stronger binding of the SH3 domain to the peptide
# AgAbp1 = molecular target: AgAbp1
# Description: (§1)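 GST-tagged SH3 domains from S. cerevisiae (Sc), A. gossypii (Ag), C. albicans (Ca) and S. pombe (Sp) were incubated at 10 ug/ml overnight at 4 C on cellulose SPOT membranes carrying 292 synthetic 15-mer peptides mined from the S. cerevisiae proteome (cysteines replaced by serines). Binding was detected with anti-GST antibody, HRP secondary and chemiluminescence, quantified with Genespotter, and reported as normalized spot intensities averaged over biological replicates.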
# AgBbc1 = molecular target: AgBbc1
# Description: as §1
# AgBem1-D1 = molecular target: AgBem1-D1
# Description: as §1
# AgBzz1-D1 = molecular target: AgBzz1-D1
# Description: as §1
# AgBzz1-D2 = molecular target: AgBzz1-D2
# Description: as §1
# AgCyk3 = molecular target: AgCyk3
# Description: as §1
# AgFus1 = molecular target: AgFus1
# Description: as §1
# AgHof1 = molecular target: AgHof1
# Description: as §1
# AgHse1 = molecular target: AgHse1
# Description: as §1
# AgLsb1 = molecular target: AgLsb1
# Description: as §1
# AgLsb4 = molecular target: AgLsb4
# Description: as §1
# AgMyo5 = molecular target: AgMyo5
# Description: as §1
# AgNbp2 = molecular target: AgNbp2
# Description: as §1
# AgRvs167 = molecular target: AgRvs167
# Description: as §1
# AgSho1 = molecular target: AgSho1
# Description: as §1
# AgSla1-D1-D2 = molecular target: AgSla1-D1-D2
# Description: as §1
# AgSla1-D3 = molecular target: AgSla1-D3
# Description: as §1
# CaAbp1-D1 = molecular target: CaAbp1-D1
# Description: as §1
# CaAbp1-D2 = molecular target: CaAbp1-D2
# Description: as §1
# CaBbc1 = molecular target: CaBbc1
# Description: as §1
# CaBem1-D1 = molecular target: CaBem1-D1
# Description: as §1
# CaBzz1-D1 = molecular target: CaBzz1-D1
# Description: as §1
# CaBzz1-D2 = molecular target: CaBzz1-D2
# Description: as §1
# CaCyk3 = molecular target: CaCyk3
# Description: as §1
# CaFus1 = molecular target: CaFus1
# Description: as §1
# CaHof1 = molecular target: CaHof1
# Description: as §1
# CaHse1 = molecular target: CaHse1
# Description: as §1
# CaLsb1 = molecular target: CaLsb1
# Description: as §1
# CaLsb4 = molecular target: CaLsb4
# Description: as §1
# CaMyo5 = molecular target: CaMyo5
# Description: as §1
# CaNbp2 = molecular target: CaNbp2
# Description: as §1
# CaRvs167 = molecular target: CaRvs167
# Description: as §1
# CaRvs167-3 = molecular target: CaRvs167-3
# Description: as §1
# CaSho1 = molecular target: CaSho1
# Description: as §1
# CaSla1-D1-D2 = molecular target: CaSla1-D1-D2
# Description: as §1
# CaSla1-D3 = molecular target: CaSla1-D3
# Description: as §1
# ScAbp1 = molecular target: ScAbp1
# Description: as §1
# ScBbc1 = molecular target: ScBbc1
# Description: as §1
# ScBem1-D1 = molecular target: ScBem1-D1
# Description: as §1
# ScBzz1-D1 = molecular target: ScBzz1-D1
# Description: as §1
# ScBzz1-D2 = molecular target: ScBzz1-D2
# Description: as §1
# ScCyk3 = molecular target: ScCyk3
# Description: as §1
# ScFus1 = molecular target: ScFus1
# Description: as §1
# ScHof1 = molecular target: ScHof1
# Description: as §1
# ScHse1 = molecular target: ScHse1
# Description: as §1
# ScLsb1 = molecular target: ScLsb1
# Description: as §1
# ScLsb2 = molecular target: ScLsb2
# Description: as §1
# ScLsb3 = molecular target: ScLsb3
# Description: as §1
# ScLsb4 = molecular target: ScLsb4
# Description: as §1
# ScMyo3 = molecular target: ScMyo3
# Description: as §1
# ScMyo5 = molecular target: ScMyo5
# Description: as §1
# ScNbp2 = molecular target: ScNbp2
# Description: as §1
# ScPex13 = molecular target: ScPex13
# Description: as §1
# ScRvs167 = molecular target: ScRvs167
# Description: as §1
# ScSho1 = molecular target: ScSho1
# Description: as §1
# ScSla1-D1-D2 = molecular target: ScSla1-D1-D2
# Description: as §1
# ScSla1-D3 = molecular target: ScSla1-D3
# Description: as §1
# SpAbp1-D1 = molecular target: SpAbp1-D1
# Description: as §1
# SpBbc1 = molecular target: SpBbc1
# Description: as §1
# SpBzz1-D1 = molecular target: SpBzz1-D1
# Description: as §1
# SpBzz1-D2 = molecular target: SpBzz1-D2
# Description: as §1
# SpCyk3 = molecular target: SpCyk3
# Description: as §1
# SpHof1 = molecular target: SpHof1
# Description: as §1
# SpHof1-2 = molecular target: SpHof1-2
# Description: as §1
# SpHof1-3 = molecular target: SpHof1-3
# Description: as §1
# SpHse1 = molecular target: SpHse1
# Description: as §1
# SpLsb1 = molecular target: SpLsb1
# Description: as §1
# SpLsb4 = molecular target: SpLsb4
# Description: as §1
# SpMyo1 = molecular target: SpMyo1
# Description: as §1
# SpNbp2 = molecular target: SpNbp2
# Description: as §1
# SpPex13 = molecular target: SpPex13
# Description: as §1
# SpRvs167 = molecular target: SpRvs167
# Description: as §1
# SpSla1-D1-D2 = molecular target: SpSla1-D1-D2
# Description: as §1
# SpSla1-D3 = molecular target: SpSla1-D3
# Description: as §1
binder,measurement,setting,value
GLRRARYKFPGQQKI,SPOT peptide array binding signal intensity,AgAbp1,36.5
same,SPOT peptide array binding signal intensity,AgBbc1,30
same,SPOT peptide array binding signal intensity,AgBem1-D1,75
same,SPOT peptide array binding signal intensity,AgBzz1-D1,22.5
same,SPOT peptide array binding signal intensity,AgBzz1-D2,26
same,SPOT peptide array binding signal intensity,AgCyk3,3
same,SPOT peptide array binding signal intensity,AgFus1,230
same,SPOT peptide array binding signal intensity,AgHof1,24.5
same,SPOT peptide array binding signal intensity,AgHse1,283
same,SPOT peptide array binding signal intensity,AgLsb1,17.2
same,SPOT peptide array binding signal intensity,AgLsb4,32.5
same,SPOT peptide array binding signal intensity,AgMyo5,2
same,SPOT peptide array binding signal intensity,AgNbp2,55
same,SPOT peptide array binding signal intensity,AgRvs167,5.67
same,SPOT peptide array binding signal intensity,AgSho1,22
same,SPOT peptide array binding signal intensity,AgSla1-D1-D2,228
same,SPOT peptide array binding signal intensity,AgSla1-D3,3
same,SPOT peptide array binding signal intensity,CaAbp1-D1,388
same,SPOT peptide array binding signal intensity,CaAbp1-D2,257
same,SPOT peptide array binding signal intensity,CaBbc1,91.5
same,SPOT peptide array binding signal intensity,CaBem1-D1,11
same,SPOT peptide array binding signal intensity,CaBzz1-D1,74.5
same,SPOT peptide array binding signal intensity,CaBzz1-D2,69
same,SPOT peptide array binding signal intensity,CaCyk3,20.5
same,SPOT peptide array binding signal intensity,CaFus1,254
same,SPOT peptide array binding signal intensity,CaHof1,1
same,SPOT peptide array binding signal intensity,CaHse1,11.5
same,SPOT peptide array binding signal intensity,CaLsb1,0.5
same,SPOT peptide array binding signal intensity,CaLsb4,13
same,SPOT peptide array binding signal intensity,CaMyo5,2.5
same,SPOT peptide array binding signal intensity,CaNbp2,140
same,SPOT peptide array binding signal intensity,CaRvs167,15.2
same,SPOT peptide array binding signal intensity,CaRvs167-3,105
same,SPOT peptide array binding signal intensity,CaSho1,254
same,SPOT peptide array binding signal intensity,CaSla1-D1-D2,75
same,SPOT peptide array binding signal intensity,CaSla1-D3,3
same,SPOT peptide array binding signal intensity,ScAbp1,36
same,SPOT peptide array binding signal intensity,ScBbc1,19
same,SPOT peptide array binding signal intensity,ScBem1-D1,24
same,SPOT peptide array binding signal intensity,ScBzz1-D1,19
same,SPOT peptide array binding signal intensity,ScBzz1-D2,22
same,SPOT peptide array binding signal intensity,ScCyk3,107
same,SPOT peptide array binding signal intensity,ScFus1,244
same,SPOT peptide array binding signal intensity,ScHof1,1.5
same,SPOT peptide array binding signal intensity,ScHse1,854
same,SPOT peptide array binding signal intensity,ScLsb1,8.25
same,SPOT peptide array binding signal intensity,ScLsb2,5
same,SPOT peptide array binding signal intensity,ScLsb3,63
same,SPOT peptide array binding signal intensity,ScLsb4,13
same,SPOT peptide array binding signal intensity,ScMyo3,2
same,SPOT peptide array binding signal intensity,ScMyo5,4.5
same,SPOT peptide array binding signal intensity,ScNbp2,167
same,SPOT peptide array binding signal intensity,ScPex13,8.5
same,SPOT peptide array binding signal intensity,ScRvs167,31
same,SPOT peptide array binding signal intensity,ScSho1,296
same,SPOT peptide array binding signal intensity,ScSla1-D1-D2,294
same,SPOT peptide array binding signal intensity,ScSla1-D3,5
same,SPOT peptide array binding signal intensity,SpAbp1-D1,196
same,SPOT peptide array binding signal intensity,SpBbc1,2
same,SPOT peptide array binding signal intensity,SpBzz1-D1,145
same,SPOT peptide array binding signal intensity,SpBzz1-D2,0.5
same,SPOT peptide array binding signal intensity,SpCyk3,6
same,SPOT peptide array binding signal intensity,SpHof1,180
same,SPOT peptide array binding signal intensity,SpHof1-2,5
same,SPOT peptide array binding signal intensity,SpHof1-3,199
same,SPOT peptide array binding signal intensity,SpHse1,268
same,SPOT peptide array binding signal intensity,SpLsb1,26
same,SPOT peptide array binding signal intensity,SpLsb4,56
same,SPOT peptide array binding signal intensity,SpMyo1,1
same,SPOT peptide array binding signal intensity,SpNbp2,120
same,SPOT peptide array binding signal intensity,SpPex13,16
same,SPOT peptide array binding signal intensity,SpRvs167,12.5
same,SPOT peptide array binding signal intensity,SpSla1-D1-D2,1
same,SPOT peptide array binding signal intensity,SpSla1-D3,13

# From the supplement of paper PMC4466140
